From PMC12864922, “TDP-43 directly inhibits mRNA accumulation in neurites through modulation of mRNA stability”
Over roughly 9,900 sequences, “r (bound/input frequency ratio)” has its median near 0.7; the highest 2% begin near 6.5. What follows is part of a selection rich in the highest values, with near analogues and random picks from the rest.

B1: ENSMUSG00000042529.105|Kcnj12 (ssRNA)
RNA: GGGAGUUCUACAGUCCGACGAUCGCUUCGAUAUCCGCAUGCUAAGGUCUGUUUUCUCCCUCACGUGGGCCAGGGCCUUAAGCGAGUUGUCAUGCUUAAGGAUGAAUCAGGCUGCUUGUGACCAUGUUAACGAUUCUAAUAAAGUGUCUGGAUGUCUCUUGGGGGUGGGGCCCACUAGGGUGAAUCUGGCUUGCUCUUCUGUUUGAUGUUGUUGUACCUCAGCUGCCUCAGGGCUGGGUUUAGACACCCCUUCCCCCACCCCCACUCCGUACUCCCUGUUGUGCUUCCCUUCCUAUUUAGUCCCCUCUUGCGGUCGCACUAGUGUGGAAUUCUCGGGUGUCAAGG
B2: ENSMUSG00000090935.77|Synj2bp (ssRNA)
RNA: GGGAGUUCUACAGUCCGACGAUCGCUUCGAUAUCCGCAUGCUACUUUGUCAGCAUAGGCAGGAGUCCUUUAGGAUUUCUGCCUAUCAGUAAAAGAAGUAUGUAACCCAAGUUCUACCUUCAGUGGAUUAAAGUUUCAUUAAGUGAAAAUGGAAAGAAAGUAGAAUUACUUGGUAAGAGGCCAAAUGAGGAUACAGAGGCUGAAGAAGAUUGAAAGGAGCUAGUGUAAACAAACAAACAAACAAACAAACAAAAAACCAAACCCCAAAACAAAAACAAAAACAAAACAAAAUUGGAGAAAGCAGCUCUUGCGGUCGCACUAGUGUGGAAUUCUCGGGUGUCAAGG
B3: ENSMUSG00000090935.604|Synj2bp|54:59 (ssRNA)
RNA: GGGAGUUCUACAGUCCGACGAUCGCUUCGAUAUCCGCAUGCUACUAAUAGACACUGUUUGCUUCAGUUGUUUUUGUUUCCUUUUCCUACAGUUUUCACACACGGUGAUUUCAUUUAAUUAAUUGGACAGUCUAGCCACAGGCAACAAAUAGAAAUAGUAUUUGUAAUUAUAGUCUAUGCCAGGGACUGUCUUAAACUGAUUAGUAACACUAUGACUUACCCUGAGAUCUAAGUAUUGCUAUAAAGAGACUGAAGAGGAGAGAAUAAAGUAUUUUCCUAGGACUACAUAGUUGGUAAAAGAGAACUCUUGCGGUCGCACUAGUGUGGAAUUCUCGGGUGUCAAGG
B4: ENSMUSG00000035279.10|Ssc5d|99:105 (ssRNA)
RNA: GGGAGUUCUACAGUCCGACGAUCGCUUCGAUAUCCGCAUGCUAAUGCCUUCAAACCACCCAGAAGCCAGACCUUACACUCAGCUUCAGACCACCUCACUCAAGGGCCAACCCCUAAUCACAACCCAGAUCCUUUUGGGCCAACACACACCCCAUUACCACCAGUAAGGGUCAUGGCUUGUGAGCCACCUGCCUUGGUGGAGCUGGUAGGUGCUGUGAGGGAGGUGGGUGACCAGCUGCAGAGACUGACCUGGGUCCUGGAGCAGGACCGGCAGGAGCGCCAAGUCCUGGCACUGGGCCUAGCCCUCUUGCGGUCGCACUAGUGUGGAAUUCUCGGGUGUCAAGG
B5: ENSMUSG00000031028.241|Tub (ssRNA)
RNA: GGGAGUUCUACAGUCCGACGAUCGCUUCGAUAUCCGCAUGCUAGGUUCUGGGGCUGGGCUUGGACACGCCCUCCAUUGGGAUGGCACCACUCAUCUGGUGGGCUUGGGAACUCCAAGCUCUUGCCUGUGUGCCAUCUGUGAGAAGCUUCUUGGAGCUGAGACACCAGAGGGAAGCAAAGAGCAUUUAGACAUUGCUUUUUGCUUUGAAAUAGAUAUGUUUGGAAACGCUAAGUAGAAGUUUAAAAAGUAGAGUCAUGUAGAGUCAUGCUUUGAAUAUGUGGGUCAUGCUUUAGAUAUGAAGAGCUCUUGCGGUCGCACUAGUGUGGAAUUCUCGGGUGUCAAGG
B6: ENSMUSG00000061578.211|Ksr2 (ssRNA)
RNA: GGGAGUUCUACAGUCCGACGAUCGCUUCGAUAUCCGCAUGCUAUGACACAAGAGGCAAAGCUGUCCCUAAGCAGAGAAUUAGCAGGGUUAGCCAGACAGCAAAAUCCAUGUAAACAUACAAAACCACCCCCCCUUUUUGAGUGGCCCUAUUGGAUGUACACACUAGGACCAAGCACGGGUCCAAAGCAGGAAGACUGAUUGACAGUAGUCACACUUCUAGAGAGAUGUACCCCAUGACACUUUCAAGUCUUUUCAGAACCUUCUCACCCCUUUGCAAAGCUCUUGCCGUCUGCACCCGGGACCCUCUUGCGGUCGCACUAGUGUGGAAUUCUCGGGUGUCAAGG
B7: ENSMUSG00000090935.117|Synj2bp (ssRNA)
RNA: GGGAGUUCUACAGUCCGACGAUCGCUUCGAUAUCCGCAUGCUAUUUGCCCUCACCAUGGUAGCAGUUUGGGCCUUCGUGAGAUACCGAAAGCAGCUUUGAAAUGCUUGCUGUCUUCCAGUGUGUCCAAUGAACUCUCUCUCUCACUCACCAUCUCUGACAUCCUCCCAUAUUCUUUCUCCUCCACAUAGCCAAUACAAGAUUUAAAGUGACUGCUUAUCACCCAAAACCCUGCUAUUCAAAAUCUCCUAUUCUAAUGGAAGAGUACAGGGGUUAUUUGAAGAAAAGCUGUGGUGGUGUGUGUGCUCUUGCGGUCGCACUAGUGUGGAAUUCUCGGGUGUCAAGG
B8: ENSMUSG00000061578.735|Ksr2 (ssRNA)
RNA: GGGAGUUCUACAGUCCGACGAUCGCUUCGAUAUCCGCAUGCUAUGUAUCAAGACCUUGGAGUUGUCUAAGGCUGUGGGUUUUAAAUACCUGCUGCAGGCCUCCCAUCUCUGGCUCUUUGUUUCCACUCUGGCCCAAGUUUGAGUCUCCAUAUGGGCCCUUCCUGUCCUCAUGCCCUGCCUGUCUUCAUUCCACCCAUCCACCCUCCUAAGGAUUGGUCUUGUUCCGAGAGUGAUCCUGGUAACGCCAAGCCUCCCUCUGCCCCUGUGUUGGCUUCUGUGACGGACUACCACACACCAAGAGGUCUCUUGCGGUCGCACUAGUGUGGAAUUCUCGGGUGUCAAGG
B9: ENSMUSG00000029028.148|Lrrc47 (ssRNA)
RNA: GGGAGUUCUACAGUCCGACGAUCGCUUCGAUAUCCGCAUGCUAUUGAGAACAUCAUGUUGUGAGUGUAAUCUUCUUAGAGCUUGUUUCCAGGCACCGUGCUGCCGCCAUGCUCCCAGGGCAGCAUCUGCCUUCCACGGCUGUGCUUGGAACUGUAGUGCUGGUCGUUGUUGGCACAUCUGCGCCUUGGCCAAGGAAGUUAUCUAUGUCCGUGUAGUCCUUUGUAGUCAGACAGAUGCUUCGUGGACUGUGCCUCACACAUGGCCCUGCAGGCUCCAUGUCAGCGUGUCCCACUAUUCAUGUCCCUCUUGCGGUCGCACUAGUGUGGAAUUCUCGGGUGUCAAGG
B10: ENSMUSG00000004113.103|Cacna1b (ssRNA)
RNA: GGGAGUUCUACAGUCCGACGAUCGCUUCGAUAUCCGCAUGCUAAUCCUAAGCAGGAGGUAGCUGAGUUGAGAUGGACCCAGCAAAUCCAAAUCCUAUGUCAUGGCCUCCAGCAUCCAGGGUGGGUCCUUGGGACUUUUCUUAGGAGGGACUUUCUGAGCCUCGUGGAGAGUGUGGUUUGUCCAAAUGUGUGGCAUGGGAGAUAGGGUACCCCUGAAAGCAAGGAAAGGAGCCCAGCUGUGGCCUGGUAGCACCUGCCGGCACCAGUGAUCUCACGUCUCUUGUGGUCUUGGAGUCAAAUAGCACUCUUGCGGUCGCACUAGUGUGGAAUUCUCGGGUGUCAAGG
B11: ENSMUSG00000061578.1429|Ksr2|169:173 (ssRNA)
RNA: GGGAGUUCUACAGUCCGACGAUCGCUUCGAUAUCCGCAUGCUAAGAUCUGUCUUGCUCUCUGUCUCUCUCACUCAUUGCCAACAUGUUGCUGGGAAAGAAUAUUUGAUUUAGAUGCCAAUCAGGAAGGCAAGUAGGAUGGAUGGAUGAGUGAGUGGAUAGGUAGGUAUAUAAAUGGAUGGAUGGGUGAUGGAUGGGUAAAUGAAUGGAUAGCAUACUGAAUGAAUGGAUGAUGGAUGAAUGGAUGGGUAGGUGGGUAGAUAGGUAUAUGAAUGAAUGGAUGAAUGGAUGGGUGAAUGGAUGGACUCUUGCGGUCGCACUAGUGUGGAAUUCUCGGGUGUCAAGG
B12: ENSMUSG00000035279.28|Ssc5d (ssRNA)
RNA: GGGAGUUCUACAGUCCGACGAUCGCUUCGAUAUCCGCAUGCUACAUUACCACCAGUAAGGGUCAUGGCUUGUGAGCCACCUGCCUUGGUGGAGCUGGUAGGUGCUGUGAGGGAGGUGGGUGACCAGCUGCAGAGACUGACCUGGGUCCUGGAGCAGGACCGGCAGGAGCGCCAAGUCCUGGCACUGGGCCUAGCCCAGUUGGUAGAGGCUGCUCAGGGGUUGGGGCAGCUGAGUGAGACUGUAAAGAGGCUAGCAGAGGUGGCCUGGCCCCCCAGCACUCCUGUGCCCAUGACCACCACCACACUCUUGCGGUCGCACUAGUGUGGAAUUCUCGGGUGUCAAGG
B13: ENSMUSG00000031028.488|Tub|93:99;130:136 (ssRNA)
RNA: GGGAGUUCUACAGUCCGACGAUCGCUUCGAUAUCCGCAUGCUAAGGAGGAGCUGAGAUGUGCACCCUUUUAAAUGAACAUGGGGUGGUGAUGGUGCCUUAACAAUCUUGACACUAAGGUGAAGCAAGCAAGUAAGCACACACCCUCUGGGAAGACAGGAGUCGGAAGCCAAGCACACACGCAACAGUCUGGAAGAGAGCUUUUGGUAAUCAUACCGUCUUCAGUGACAAGGCAACAAUGCUGUAAAGUGGGUUUGUUUGGUUUUGUUUUUUCUUUCUCUUUUAUGGAAAUGGCAGGUCUAUUUCUCUUGCGGUCGCACUAGUGUGGAAUUCUCGGGUGUCAAGG

The binders below were run against TDP-43 (Homo sapiens, UniProt Q13148 1-414) (assay: RNA Bind-n-Seq with designed 260-mer pool; 25 mM Tris-HCl, 150 mM KCl, 3 mM MgCl2, BSA (printed 500 mg/mL), 20 units/mL SUPERase IN; pH not stated; 500 nM RNA pool, 1 h, 4 C; TDP-43 5, 50, 500 nM; high values mean tight binding). Settings: protein: recombinant; tags: SBP (GST cleaved off with PreScission; pGEX-GST-SBP).
Method in brief: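 Streptavidin beads captured recombinant SBP-tagged TDP-43 at 5, 50 or 500 nM, and the beads were incubated for 1 h at 4 °C with 500 nM of an in vitro-transcribed pool of 260-nt 3′ UTR oligos in 25 mM Tris-HCl, 150 mM KCl, 3 mM MgCl2, BSA and SUPERase IN. After washing, bound RNA was eluted with biotin, reverse transcribed, PCR-amplified and sequenced. Binding is reported as R, the mapped-read-normalized abundance of each oligo in the bound sample divided by its abundance in the input. Two independent protein batches served as duplicates.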

Sequence of TDP-43 (Q13148 whole entry): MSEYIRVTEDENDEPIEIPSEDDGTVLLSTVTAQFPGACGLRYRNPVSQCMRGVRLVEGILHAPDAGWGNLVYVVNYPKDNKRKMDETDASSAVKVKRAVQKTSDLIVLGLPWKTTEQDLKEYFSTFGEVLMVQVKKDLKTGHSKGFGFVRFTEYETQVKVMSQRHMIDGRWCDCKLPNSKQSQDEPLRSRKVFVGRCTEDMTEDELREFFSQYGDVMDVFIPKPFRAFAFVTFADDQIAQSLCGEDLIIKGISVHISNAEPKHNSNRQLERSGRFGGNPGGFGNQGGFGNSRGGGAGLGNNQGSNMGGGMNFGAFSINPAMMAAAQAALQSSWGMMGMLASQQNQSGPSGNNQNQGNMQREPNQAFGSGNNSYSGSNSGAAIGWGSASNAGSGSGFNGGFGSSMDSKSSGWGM

Row | Binder | binding signal
1 | B1 | 3.16 R (bound/input frequency ratio)
2 | B2 | 0.858 R (bound/input frequency ratio)
3 | B3 | 0.0675 R (bound/input frequency ratio)
4 | B4 | 1.24 R (bound/input frequency ratio)
5 | B5 | 0.949 R (bound/input frequency ratio)
6 | B6 | 0.667 R (bound/input frequency ratio)
7 | B7 | 1.43 R (bound/input frequency ratio)
8 | B8 | 1.36 R (bound/input frequency ratio)
9 | B9 | 1.13 R (bound/input frequency ratio)
10 | B10 | 1.15 R (bound/input frequency ratio)
11 | B11 | 5.89 R (bound/input frequency ratio)
12 | B12 | 0.915 R (bound/input frequency ratio)
13 | B13 | 0.906 R (bound/input frequency ratio)
